# Screens as filed in PubChem.
# Most compounds without a hit are left out; they make up all but 11% or so of the library.
# IMPase cell inh = qHTS Assay for Identifying the Cell-Membrane Permeable IMPase Inhibitors; Inositol monophosphatase 1 (Rattus norvegicus), P97697; CHO-M1 cells, IP1 accumulation, HTRF TR-FRET ratio; inhibition (IP1 accumulation), % at 46.1 µM; 120,000 tested, under 10 active; active = well fitted curve in the direction sought with a large enough effect in the signal ratio, not every such curve was filed as active; inconclusive = small, poorly fitted or top-dose-only effect, or a change in a side signal; inactive = no such curve, though single readings can be large or run the other way; the % refers to the signal ratio;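 note: cells stimulated with carbachol in lithium chloride buffer; plate controls were DMSO basal wells for no effect and reference inhibitor wells for full effect; higher means more IMPase inhibition seen as more IP1 and lower FRET ratio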
# Target sequence (P97697 whole entry, looked up): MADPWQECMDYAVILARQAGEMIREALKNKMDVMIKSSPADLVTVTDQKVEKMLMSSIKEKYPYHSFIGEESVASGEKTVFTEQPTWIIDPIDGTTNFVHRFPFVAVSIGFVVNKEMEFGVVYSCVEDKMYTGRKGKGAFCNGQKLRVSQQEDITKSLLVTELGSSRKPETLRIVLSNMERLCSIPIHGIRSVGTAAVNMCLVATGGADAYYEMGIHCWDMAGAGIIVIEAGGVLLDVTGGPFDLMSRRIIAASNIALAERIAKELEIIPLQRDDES
#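 Seeded CHO-M1 cells were dosed with compound at up to 46 uM, stimulated with carbachol for 30 min, then lysed in IP-One detection reagents. Higher IP1 lowers the TR-FRET signal.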
# PNC assembly inh = High Content Assay for Compounds that inhibit the Assembly of the Perinucleolar Compartment. PC3M PTB-GFP, PNC prevalence imaging, 16 h; hits give low values. activity change (PNC), negative = inhibition, % at 10 µM. 3.1% of 140,000 active. AID 2417, 2010;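 active = readout at or below -70, meaning at least 70% loss of cells showing the perinucleolar compartment, a nuclear body marking cancer cells; inconclusive = readout between -30 and a set limit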;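 note: plate controls were DMSO wells for no effect and camptothecin positive control wells for full effect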
#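 PC3M cells stably expressing PTB-GFP, 750–1000 cells/well, treated 16 h at 37 °C with compound (23 nl of library stock), in duplicate. After paraformaldehyde fixation and Hoechst stain, imaged at 20x; PNC prevalence scored by image analysis.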
# HPGD block = qHTS Assay for Inhibitors of HPGD (15-Hydroxyprostaglandin Dehydrogenase); Potency, µM, without a hit: at the top dose activity change, negative = inhibition, most hits filed as inhibitors; purified HPGD, NADH fluorescence kinetic, PGE2 substrate; 4.3% of 150,000 active; 15-hydroxyprostaglandin dehydrogenase [NAD(+)] (Homo sapiens), P15428; note: potency is the fitted concentration of half-maximal effect
# Target sequence (P15428 whole entry, looked up): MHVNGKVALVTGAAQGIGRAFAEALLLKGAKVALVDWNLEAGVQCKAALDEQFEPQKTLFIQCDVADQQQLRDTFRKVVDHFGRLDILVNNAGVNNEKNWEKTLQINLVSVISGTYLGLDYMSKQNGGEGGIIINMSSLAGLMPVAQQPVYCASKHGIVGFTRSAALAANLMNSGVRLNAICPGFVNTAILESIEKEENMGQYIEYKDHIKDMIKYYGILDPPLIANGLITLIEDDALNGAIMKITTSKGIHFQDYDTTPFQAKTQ
#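 NADH formation kinetics: reaction with 30 uM PGE2 and 1 mM NAD+ (final), 20 nM enzyme, Tris-HCl pH 8 with Tween 20, after 15 min compound preincubation at room temperature. Fluorescence change, last versus first of five reads.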
# IMPase Li cell = qHTS Assay for Identifying the Cell-Membrane Permeable IMPase Inhibitors: Potentiation with Lithium | CHO-M1 cells, IP1 TR-FRET (IP-One), carbachol + lithium | AID 1457, 2008 | Potency, µM (highest dose often 59.4 µM), inactives show top-dose activity, negative = IMPase inhibition, hits mostly inhibitors | 0.35% of 210,000 active; active = well fitted inhibition curve with a large enough effect; inconclusive = small, poorly fitted or top-dose-only effect; inactive = no such curve, though single readings can be large or run the other way;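 note: IP1 builds up when IMPase is blocked and the TR-FRET signal falls; potency is the fitted concentration of half-maximal effect; plate controls were basal vehicle for no effect and high inhibitor control for full effect; nearly all actives have a fitted effect of over 50% in size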
#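 Readout is a homogeneous TR-FRET IP1 immunoassay (Ex 320, Em 665 and 620), where raised cytosolic IP1 lowers signal. Cells were CHO-M1 treated 30 min at 37C with test compounds plus a little lithium; AC50 values came from Hill-equation fitting.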
# ALDH1A1 inh = qHTS Assay for Inhibitors of Aldehyde Dehydrogenase 1 (ALDH1A1). Aldehyde dehydrogenase 1A1 (Homo sapiens), P00352. Purified ALDH1A1, NADH fluorescence, propionaldehyde substrate. Potency, µM (highest dose often 75.3 µM), for inactives: top-dose activity, negative = inhibition, hits mostly inhibitors. 7.3% of 220,000 active. AID 1030, 2008;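 note: potency is the fitted concentration of half-maximal effect; plate controls were no enzyme wells and a reference inhibitor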
# The depositor's hits bear a star; ? = inconclusive; / = no result given; [ ] = remark or other dose. Unless noted, calls come from the whole dose curve; as a rule, active = well fitted inhibition curve with a large enough effect (not every such curve was filed as active); inconclusive = small, poorly fitted or top-dose-only effect, or another doubt; inactive = no such curve, though single readings can be large or run the other way. Unless noted, % is set by controls: 0 for no effect and ±100 for the full control effect.
SMILES,IMPase cell inh,PNC assembly inh,HPGD block,IMPase Li cell,ALDH1A1 inh
O=C(NCCO)C1CCN(C(=O)c2ccc(-c3ccccc3)cc2)CC1,/,/,/,3%,-6%
CCN(CC)Cc1nc2c(c(=O)[nH]1)C1(CCCCC1)Cc1ccccc1-2,11,?,-2%,4%,25µM*
CNc1nc(-c2ccccc2C)nc2ccccc12,/,/,/,6%,8%
CC(=O)Nc1ccc(N2C(=O)CC(Sc3nc4ccccc4s3)C2=O)cc1 (configuration not stated),/,/,/,19%,0.71µM*
CN(C)CCC[C@@H]1c2ccccc2Oc2ccc(C(F)(F)F)cc21,/,/,-2%,22%,10%[13.5 µM]
N#Cc1cccc(NC(=O)CSc2ccc3c4c(cccc24)C(=O)c2ccccc2-3)c1,-21,?,-29%,?,18µM*
Cc1c(C(=S)NC(=O)C2CC2)c(=O)n(-c2ccccc2)n1C,/,/,/,8%,18µM*
c1ccc(Cn2nnc(-c3ccccc3)n2)cc1,-4,-100*,-19%,1%,11%
O=C1c2ccccc2C(=O)N1CCCCN(C(=O)c1ccco1)c1ccc(Cl)cc1,1,4,-10%,4%[38.3 µM],7.9µM*
CCNc1ncc2nc(CCc3ccccc3)c(=O)n(C)c2n1,/,/,?,3%,?
COc1ccccc1-n1cnnc1SCC(=O)Nc1cccnc1Cl,/,/,/,-9%,25µM*
C=CCOC(=O)N[C@H](/C(C(=O)OC)=C(\C)NCc1ccccc1)c1cccc(F)c1,/,/,-19%,27%,-2%
Cc1[nH]nc(N=CC2=C(O)CC(c3ccco3)CC2=O)c1-c1ccc(Cl)cc1 (configuration not stated),-7,7,-12%,24%[38.3 µM],?
COc1cccc(C(=O)Nc2c(C(N)=O)oc3ccccc23)c1,-8,-11,?,29%[38.3 µM],-1%
Cc1cccc(N2C(=O)CC(Sc3ncn[nH]3)C2=O)c1 (configuration not stated),/,/,/,-2%,14µM*
N#CC1=C(N)OC2=C(C(=O)CC(c3ccco3)C2)C1c1ccc(OCc2c(F)cccc2Cl)cc1 (configuration not stated),6,76,-22%,-1%[38.3 µM],8.9µM*
Cc1cc(C(C)(C)C)cc(S(=O)(=O)Nc2ccc(O)c(C(=O)O)c2)c1C,-6,37,?,8%[38.3 µM],4µM*
CCOC(=O)c1ccc(NC(=S)Nc2cccc(C)n2)cc1,/,-85*,-4%,0%,3%
CC(C)(Oc1ccc(-c2cccc3ccccc23)cc1)C(=O)O,/,/,-1%,-11%,5%[13.5 µM]
Cc1ccc(OCC(=O)c2cc(C)c(C)cc2C)c([N+](=O)[O-])n1,0,-28,-20%,-4%[38.3 µM],3.5µM*
O=c1c2ccccc2oc2nc(-c3ccco3)n(CCc3ccccc3)c(=O)c12,-2,-100*,3%,7%[38.3 µM],3%
CCc1nc(SCC(=O)Nc2ccc(NC(C)=O)cc2)n[nH]1,4,/,/,/,/
CN1CCN(Cc2ccc(-c3ccc(Cl)cc3)o2)CC1,8,-18,-13%,23%[38.3 µM],?
Cc1cnc(C(=O)Nc2ccc(F)cc2)cn1,6,35,-23%,-7%[38.3 µM],32µM*
COc1cccc(S(=O)(=O)NCc2ccc(C(=O)NCC3CCCO3)cc2)c1 (configuration not stated),2,-16,16µM*,-8%[38.3 µM],14µM*
SMILES,IMPase cell inh,PNC assembly inh,HPGD block,IMPase Li cell,ALDH1A1 inh
COc1ccc(C(=O)N2CCCC(c3nc(-c4cc(OC)c(OC)c(OC)c4)no3)C2)cc1 (configuration not stated),0[1.84 µM],?,25µM*,10%[38.3 µM],11%
O=C(CCN1C(=O)C2C3C=CC(C3)C2C1=O)N1CCN(c2ccc([N+](=O)[O-])cc2)CC1 (configuration not stated),/,/,/,-3%,6.3µM*
CCCOc1ccc(N2C(=O)CC(NCc3ccncc3)C2=O)cc1 (configuration not stated),0,32,-7%,2%[38.3 µM],-13%
C/C(=N\NC(=O)C1(C)CC1(Br)Br)c1ccc(NC(=O)c2ccc(C)o2)cc1 (configuration not stated),/,-21,18µM*,15%,-3%
CC1CCCN(C(=O)CSc2nnc(-c3ccc(S(=O)(=O)N4CCOCC4)cc3)n2C)C1 (configuration not stated),5,12,?,-3%[38.3 µM],?
O=C(N/N=C1/C[C@@H](O)[C@@H](O)[C@@H]2[C@@H]3C(=O)N(Cc4ccccc4)C(=O)[C@H]3CC[C@H]12)OCc1ccccc1,/,/,/,/,14%[13.5 µM]
Cc1ccccc1CN1CCN(CC(=O)NCc2ccc3c(c2)OCO3)C1=O,4,-4,-15%,-3%[38.3 µM],13µM*
O=C(Nc1ccc(Cl)cc1)[C@@H]1[C@@H]2C(=O)N(c3ccc(Cl)cc3Cl)C(=O)[C@@H]2[C@H]2C=CC=NN21,6,-6,28µM*,0%[38.3 µM],22µM*
Oc1c(N=NC(=S)Nc2ccccc2F)c2ccccc2n1Cc1ccc(Cl)cc1,/,/,/,-5%,10µM*
Clc1ccccc1-c1nc(N/N=C/c2cccnc2)c2ccccc2n1,3,?,14µM*,-1%[38.3 µM],?
O=C(Nc1nc(-c2ccc3ccccc3c2)cs1)C1CCN(S(=O)(=O)c2cccs2)CC1,/,-87*,-9%,-3%,-8%
CN1Cc2cc(C(=O)c3cc(Cl)cc(CSc4ncccn4)c3O)cnc2NC1=O,3,?,14µM*,?,28µM*
Cc1ccc(S(=O)(=O)Nc2ccccc2CNc2ncc(Br)cc2Br)cc1,/,?,-18%,4%,?
S=C(Nc1ccc2nccnc2c1)N1CCCC1,/,/,/,9%,-4%
O=C(O)CCC(=O)Nc1ccc(C(=O)OCC(=O)c2ccc(Cl)cc2)cc1,/,/,/,7%,4%
O=C(Oc1ccc(C(=S)N2CCOCC2)cc1)c1ccccc1,/,/,/,-4%,-2%
O=C(NCc1ccco1)C1CCC(CNS(=O)(=O)c2cccc3cccnc23)CC1 (configuration not stated),-7,-24,20µM*,-1%[38.3 µM],13µM*
N#C/C(=N\Nc1ccccc1F)c1nc(-c2ccccc2)cs1,/,/,/,0%,-1%
NCc1nnn(Cc2ccccc2)c1N,/,/,1%,5%,-11%[13.5 µM]
Cc1c(C(=O)OC2CCCCC2)[nH]c2c1C(=O)CC(c1ccc(C(C)(C)C)cc1)C2 (configuration not stated),3,/,/,/,/
CCOC(=O)c1c(N)sc(C(=O)OC)c1C,/,/,/,-5%,?
Cc1ccc(C)c(S(=O)(=O)Nc2ccc3scnc3c2)c1,-6,-6,-17%,32%[38.3 µM],1.8µM*
CCOc1ccc2nc3sc(C(=O)N4CCOCC4)c(N)c3cc2c1,/,/,/,5%,-17%
CCCCn1c(CN2CCN(c3cccc(Cl)c3)CC2)nc2c1c(=O)n(C)c(=O)n2C,13,-12,-21%,27%[38.3 µM],16µM*
COc1ccc(CN2CCN(CCc3ccccc3)C(CCO)C2)c(O)c1 (configuration not stated),/,/,/,17%,?
CC(=O)c1cc(C#N)c(SCC(=O)OC(C)(C)C)nc1C,6,-7,-27%,-23%[38.3 µM],6.3µM*
O=S(=O)(c1ccccc1)n1nc(-c2ccc(Cl)cc2)nc1NCc1ccccc1,-1,/,/,/,/
CC(O)C#C[Si](C)(C)c1ccccc1 (configuration not stated),/,/,-4%,10%,3%
CCOC(=O)c1ccc(N2C(=O)CC(NC3CCN(C(=O)c4ccc(F)cc4)CC3)C2=O)cc1 (configuration not stated),-2,-1,-7%,0%,14µM*
